Test results reported in PMC7826789 (International Journal of Molecular Sciences, 2021).

How the values were obtained:
Details in all cases: Compound Concentration (nM):1000
JNK1 = tested on: T1, JNK1
T1 construct: gene MAPK8

JNK2 = tested on: T2, JNK2
T2 construct: gene MAPK9

JNK3 = tested on: T3, JNK3
T3 construct: gene MAPK10

KIT(A829P) = tested on: KIT(A829P)
KIT(D816H) = tested on: KIT(D816H)
KIT(D816V) = tested on: KIT(D816V)
KIT(L576P) = tested on: KIT(L576P)
KIT(V559D) = tested on: KIT(V559D)
KIT(V559D,T670I) = tested on: KIT(V559D,T670I)
KIT(V559D,V654A) = tested on: KIT(V559D,V654A)
KIT-autoinhibited = tested on: KIT-autoinhibited
KIT = tested on: KIT
LATS1 = tested on: LATS1
LATS2 = tested on: LATS2
LCK = tested on: LCK
LIMK1 = tested on: LIMK1
LIMK2 = tested on: LIMK2
LKB1 = tested on: T4, LKB1
T4 construct: gene STK11

LOK = tested on: T5, LOK
T5 construct: gene STK10

LRRK2(G2019S) = tested on: LRRK2(G2019S)
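Also: KINOMEscan scanMAX binding as percent activity remaining versus control; lower means stronger binding.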

SMILES	Percent Control (JNK1)	Percent Control (JNK2)	Percent Control (JNK3)	Percent Control (KIT(A829P))	Percent Control (KIT(D816H))	Percent Control (KIT(D816V))	Percent Control (KIT(L576P))	Percent Control (KIT(V559D))	Percent Control (KIT(V559D,T670I))	Percent Control (KIT(V559D,V654A))	Percent Control (KIT-autoinhibited)	Percent Control (KIT)	Percent Control (LATS1)	Percent Control (LATS2)	Percent Control (LCK)	Percent Control (LIMK1)	Percent Control (LIMK2)	Percent Control (LKB1)	Percent Control (LOK)	Percent Control (LRRK2(G2019S))
COc1ccc2c(-c3ccnc(Nc4cccc(OC(F)(F)F)c4)n3)cnn2n1 [GW810372X]	22%	60%	41%	83%	77%	87%	88%	88%	86%	100%	81%	86%	100%	91%	100%	94%	100%	100%	100%	86%
COc1cc(N2CCN(C(C)C)CC2)ccc1Nc1nc(Nc2ccc(F)cc2C(=O)NC[C@@H](O)CO)c2cc[nH]c2n1 [GSK1392956A]	0%	0.1%	0.1%	88%	57%	100%	100%	100%	96%	98%	100%	100%	100%	95%	100%	92%	75%	81%	100%	5.4%
O=C1Nc2ccc(C(=O)c3ccco3)cc2C1=Cc1cc(Cl)c(O)c(Cl)c1 [GW406108X]	64%	70%	64%	83%	69%	81%	38%	52%	78%	100%	82%	62%	100%	92%	89%	100%	100%	100%	94%	6.9%
COc1ccc(COc2ccc(Cc3cnc(N)nc3N)cc2OC)cc1 [GW632580X]	85%	93%	94%	100%	68%	96%	93%	96%	100%	100%	91%	95%	100%	100%	87%	79%	91%	100%	88%	95%
COc1cc(C)c(N(C)C(=O)CN(C)C)cc1Nc1nc(Nc2cccc(F)c2C(N)=O)c2cc[nH]c2n1 [GSK2219385]	88%	74%	83%	100%	60%	81%	100%	100%	100%	93%	100%	100%	100%	80%	100%	100%	96%	83%	100%	8.8%
NS(=O)(=O)c1ccc(N/N=C2\C(=O)Nc3ccc(C(=O)NCCc4c[nH]cn4)cc32)cc1 [GW300660X]	61%	89%	96%	85%	41%	94%	100%	100%	100%	100%	93%	100%	100%	100%	100%	100%	100%	100%	100%	71%
NS(=O)(=O)c1ccc(N/N=C2\C(=O)Nc3ccc(-c4cnco4)cc32)cc1 [GW276655]	87%	83%	83%	79%	69%	100%	55%	58%	100%	100%	81%	58%	56%	65%	89%	60%	67%	100%	92%	17%
COc1cc2ncn(-c3cc(O[C@H](C)c4ccccc4Cl)c(C(N)=O)s3)c2cc1OC [GSK237701A]	88%	79%	81%	11%	14%	14%	34%	33%	12%	81%	100%	49%	99%	86%	52%	100%	54%	75%	0.3%	69%
CCS(=O)(=O)c1ccc(OC)c(Nc2ncc(-c3cccc(F)c3)o2)c1 [GW621970X]	69%	92%	94%	63%	51%	39%	3%	4.8%	35%	90%	14%	13%	94%	100%	25%	100%	100%	100%	100%	100%
COc1cc2ncnc(Nc3ccc4c(cnn4Cc4ccccc4)c3)c2cc1OC.Cl [GW282449A]	100%	100%	100%	100%	100%	100%	100%	98%	100%	93%	100%	100%	100%	100%	23%	95%	100%	100%	13%	100%
NS(=O)(=O)c1ccc(N/N=C2\C(=O)Nc3ccc(C(=O)NCc4ccncc4)cc32)cc1 [GW300657X]	55%	40%	38%	47%	14%	61%	83%	87%	89%	100%	99%	87%	100%	67%	100%	100%	90%	100%	100%	89%
CCS(=O)(=O)c1ccc(OC)c(Nc2ncc(-c3cccc(OC)c3)o2)c1 [GW580509X]	76%	89%	95%	83%	52%	42%	0%	2.3%	66%	79%	20%	9.1%	100%	100%	46%	100%	100%	100%	100%	100%
Cl.O=S1CCN(Cc2ccc(-c3ccc4ncnc(Nc5ccc(OCc6ccccc6)c(F)c5)c4c3)o2)CC1 [GW576924A]	100%	100%	100%	100%	100%	100%	100%	100%	94%	100%	100%	100%	100%	100%	100%	100%	100%	100%	100%	100%
COC(=O)Nc1nc2ccc(Oc3ccc(NC(=O)Nc4cc(C(F)(F)F)ccc4F)cc3)cc2s1.Cl [GW693917A]	87%	60%	79%	1.9%	39%	61%	0%	0.2%	2.5%	20%	87%	0.5%	100%	80%	2.2%	43%	62%	100%	0.6%	74%
Nc1ncnc2occ(-c3ccc(NC(=O)Nc4cc(C(F)(F)F)ccc4F)cc3)c12 [GW770249X]	99%	9.2%	100%	7.5%	32%	14%	0%	0%	0.5%	7.5%	31%	0%	100%	91%	25%	100%	94%	83%	0.4%	81%
COc1ccc2cc(-c3c(-c4ccncc4)nc(-c4ccc(S(C)(=O)=O)cc4C)n3C)ccc2c1 [SB-633825]	73%	24%	20%	52%	46%	74%	77%	65%	88%	89%	91%	74%	67%	70%	54%	74%	29%	100%	1.3%	90%
COc1ccc2[nH]c3c4[nH]c5ccc(OC)cc5c4c4c(c3c2c1)C(=O)NC4=O [GW296115X]	82%	55%	31%	15%	6.6%	1.7%	8.2%	9%	49%	66%	72%	24%	100%	43%	85%	91%	81%	99%	88%	2.6%
Cl.c1ccc(Cc2nc3ccc(Nc4ncnc5ccccc45)cc3[nH]2)cc1 [GR269666A]	91%	100%	100%	100%	100%	100%	100%	91%	100%	85%	100%	94%	100%	100%	88%	100%	100%	100%	100%	100%
Cl.O=C(O[C@H]1CN[C@H](C#Cc2cc3ncnc(Nc4ccc5c(cnn5Cc5ccccc5)c4)c3s2)C1)N1CCOCC1 [GSK200398A]	90%	91%	88%	100%	69%	100%	100%	100%	87%	100%	96%	100%	100%	100%	81%	100%	100%	100%	63%	84%
CC1=C(C(=O)Nc2ccc3[nH]ncc3c2)C(c2ccc3ccccc3c2)CC(=O)N1 (stereo not shown) [GSK270822A]	78%	80%	82%	55%	70%	78%	71%	72%	84%	98%	100%	80%	66%	7%	33%	100%	88%	100%	100%	77%
